# About 21,000 targets were measured; listed, in parts, are those with the largest changes and a random draw of the rest.
# Compound: CC1Cc2ccccc2N1C(=O)C1CCCN(C1)C(=O)CCl (mixture of isomers) [TRIM25 ligand 11 (diastereomer mixture)]
# Experiment: probe-labelled cysteine peptide fold change vs DMSO (competition) (log2 fold change); higher = less target engagement (more negative = stronger competition)
# Details: 10 µM; THP-1; incubation time: 4 h
# 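Note: competitive chemoproteomic profiling in live THP-1 cells with an iodoacetamide desthiobiotin (IA-DTB) probe, comparing probe-labelled peptide intensities in compound-treated cells against DMSO-treated controls.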
# UniProt Q9Y5W7, sequence (Q9Y5W7 whole entry, looked up): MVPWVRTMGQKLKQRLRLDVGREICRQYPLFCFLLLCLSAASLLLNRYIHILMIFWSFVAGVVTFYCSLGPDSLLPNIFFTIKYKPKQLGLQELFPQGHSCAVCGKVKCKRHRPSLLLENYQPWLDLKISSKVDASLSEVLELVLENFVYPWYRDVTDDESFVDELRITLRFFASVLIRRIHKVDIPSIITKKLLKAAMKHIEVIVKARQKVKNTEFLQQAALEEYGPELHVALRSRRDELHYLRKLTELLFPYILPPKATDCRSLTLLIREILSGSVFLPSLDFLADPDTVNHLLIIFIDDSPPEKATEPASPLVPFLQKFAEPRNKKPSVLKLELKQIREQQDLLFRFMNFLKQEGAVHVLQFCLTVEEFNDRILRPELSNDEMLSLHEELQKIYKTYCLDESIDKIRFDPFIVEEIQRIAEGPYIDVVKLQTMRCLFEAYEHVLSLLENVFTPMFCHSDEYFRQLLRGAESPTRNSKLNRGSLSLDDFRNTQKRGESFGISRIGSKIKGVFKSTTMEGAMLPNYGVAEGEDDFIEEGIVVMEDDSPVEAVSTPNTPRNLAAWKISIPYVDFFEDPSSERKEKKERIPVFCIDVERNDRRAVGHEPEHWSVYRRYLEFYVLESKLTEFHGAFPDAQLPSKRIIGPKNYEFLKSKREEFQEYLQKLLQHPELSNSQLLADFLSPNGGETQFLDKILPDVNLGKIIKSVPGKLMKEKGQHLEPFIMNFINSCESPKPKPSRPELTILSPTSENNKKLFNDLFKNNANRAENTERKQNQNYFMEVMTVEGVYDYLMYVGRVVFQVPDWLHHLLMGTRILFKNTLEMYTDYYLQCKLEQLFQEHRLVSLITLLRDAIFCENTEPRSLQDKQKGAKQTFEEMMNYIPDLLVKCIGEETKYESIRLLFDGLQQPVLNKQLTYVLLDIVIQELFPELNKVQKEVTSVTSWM
# UniProt Q9H173, sequence (Q9H173 whole entry, looked up): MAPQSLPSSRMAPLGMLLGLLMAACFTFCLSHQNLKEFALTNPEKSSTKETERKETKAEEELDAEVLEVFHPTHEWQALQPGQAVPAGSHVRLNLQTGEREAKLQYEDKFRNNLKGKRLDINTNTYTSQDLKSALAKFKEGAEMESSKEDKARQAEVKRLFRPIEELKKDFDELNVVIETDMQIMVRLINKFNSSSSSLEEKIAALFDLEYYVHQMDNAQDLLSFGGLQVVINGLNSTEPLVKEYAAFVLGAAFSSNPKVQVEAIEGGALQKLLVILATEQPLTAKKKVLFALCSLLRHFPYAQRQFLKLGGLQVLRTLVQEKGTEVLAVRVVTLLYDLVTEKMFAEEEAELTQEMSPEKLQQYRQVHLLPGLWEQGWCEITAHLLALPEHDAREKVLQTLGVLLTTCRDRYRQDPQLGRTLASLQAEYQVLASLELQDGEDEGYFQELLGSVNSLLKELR
# UniProt Q7Z7L1, sequence (Q7Z7L1 whole entry, looked up): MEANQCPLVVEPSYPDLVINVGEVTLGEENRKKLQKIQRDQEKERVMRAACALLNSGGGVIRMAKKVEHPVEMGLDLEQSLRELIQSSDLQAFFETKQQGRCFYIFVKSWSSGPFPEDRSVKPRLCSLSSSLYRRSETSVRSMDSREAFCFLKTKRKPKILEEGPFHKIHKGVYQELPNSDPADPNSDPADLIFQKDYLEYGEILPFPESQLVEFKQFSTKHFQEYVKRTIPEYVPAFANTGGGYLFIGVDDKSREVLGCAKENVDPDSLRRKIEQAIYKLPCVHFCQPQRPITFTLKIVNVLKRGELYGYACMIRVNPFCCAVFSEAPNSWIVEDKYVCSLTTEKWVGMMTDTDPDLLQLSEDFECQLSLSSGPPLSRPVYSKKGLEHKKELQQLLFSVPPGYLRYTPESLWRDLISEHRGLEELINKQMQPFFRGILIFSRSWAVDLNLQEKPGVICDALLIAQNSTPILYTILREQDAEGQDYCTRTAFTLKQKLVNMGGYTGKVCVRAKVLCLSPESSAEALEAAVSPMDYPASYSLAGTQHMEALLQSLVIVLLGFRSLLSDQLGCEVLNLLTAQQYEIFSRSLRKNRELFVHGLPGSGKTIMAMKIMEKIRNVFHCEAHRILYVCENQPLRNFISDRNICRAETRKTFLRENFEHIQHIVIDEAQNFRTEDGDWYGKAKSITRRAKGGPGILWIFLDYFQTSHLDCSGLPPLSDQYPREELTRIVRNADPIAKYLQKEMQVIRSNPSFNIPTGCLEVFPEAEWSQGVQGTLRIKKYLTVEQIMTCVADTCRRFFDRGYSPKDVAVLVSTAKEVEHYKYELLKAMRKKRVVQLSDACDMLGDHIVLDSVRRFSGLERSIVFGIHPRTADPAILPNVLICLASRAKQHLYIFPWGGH
# UniProt Q99611, sequence (Q99611 whole entry): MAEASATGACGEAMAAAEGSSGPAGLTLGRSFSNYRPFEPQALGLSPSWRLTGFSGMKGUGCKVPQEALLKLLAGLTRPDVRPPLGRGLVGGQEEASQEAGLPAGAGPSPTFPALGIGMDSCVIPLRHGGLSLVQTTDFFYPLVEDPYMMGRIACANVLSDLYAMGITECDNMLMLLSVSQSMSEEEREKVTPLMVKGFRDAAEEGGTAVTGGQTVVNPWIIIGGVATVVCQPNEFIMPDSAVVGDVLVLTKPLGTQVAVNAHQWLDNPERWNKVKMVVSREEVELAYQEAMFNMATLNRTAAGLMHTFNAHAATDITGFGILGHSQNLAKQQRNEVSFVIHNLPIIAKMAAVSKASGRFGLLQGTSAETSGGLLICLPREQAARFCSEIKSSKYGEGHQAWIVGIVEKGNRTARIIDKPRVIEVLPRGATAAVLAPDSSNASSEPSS
# UniProt Q9BWU0, sequence (Q9BWU0 whole entry, looked up): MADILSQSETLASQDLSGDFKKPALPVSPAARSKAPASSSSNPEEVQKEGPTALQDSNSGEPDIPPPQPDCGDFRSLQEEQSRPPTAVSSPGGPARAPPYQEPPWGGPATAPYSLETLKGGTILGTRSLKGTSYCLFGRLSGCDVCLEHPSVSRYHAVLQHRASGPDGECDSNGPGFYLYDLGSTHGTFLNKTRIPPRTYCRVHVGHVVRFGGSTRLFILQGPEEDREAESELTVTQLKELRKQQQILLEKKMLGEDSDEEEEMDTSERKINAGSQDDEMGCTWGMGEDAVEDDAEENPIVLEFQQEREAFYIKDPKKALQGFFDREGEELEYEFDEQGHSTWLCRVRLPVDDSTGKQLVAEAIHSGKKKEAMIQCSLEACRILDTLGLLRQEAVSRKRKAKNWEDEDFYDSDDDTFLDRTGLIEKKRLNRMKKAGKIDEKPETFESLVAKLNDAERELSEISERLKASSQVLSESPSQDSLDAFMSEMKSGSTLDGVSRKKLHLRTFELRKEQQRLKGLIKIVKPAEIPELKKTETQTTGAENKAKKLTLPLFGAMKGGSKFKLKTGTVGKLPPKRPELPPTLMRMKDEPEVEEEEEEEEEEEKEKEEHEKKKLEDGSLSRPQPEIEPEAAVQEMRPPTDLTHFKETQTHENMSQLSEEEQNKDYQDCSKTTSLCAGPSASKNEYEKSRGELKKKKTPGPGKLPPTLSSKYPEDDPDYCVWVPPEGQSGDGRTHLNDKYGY
# UniProt Q9UHD8, sequence (Q9UHD8 whole entry, looked up): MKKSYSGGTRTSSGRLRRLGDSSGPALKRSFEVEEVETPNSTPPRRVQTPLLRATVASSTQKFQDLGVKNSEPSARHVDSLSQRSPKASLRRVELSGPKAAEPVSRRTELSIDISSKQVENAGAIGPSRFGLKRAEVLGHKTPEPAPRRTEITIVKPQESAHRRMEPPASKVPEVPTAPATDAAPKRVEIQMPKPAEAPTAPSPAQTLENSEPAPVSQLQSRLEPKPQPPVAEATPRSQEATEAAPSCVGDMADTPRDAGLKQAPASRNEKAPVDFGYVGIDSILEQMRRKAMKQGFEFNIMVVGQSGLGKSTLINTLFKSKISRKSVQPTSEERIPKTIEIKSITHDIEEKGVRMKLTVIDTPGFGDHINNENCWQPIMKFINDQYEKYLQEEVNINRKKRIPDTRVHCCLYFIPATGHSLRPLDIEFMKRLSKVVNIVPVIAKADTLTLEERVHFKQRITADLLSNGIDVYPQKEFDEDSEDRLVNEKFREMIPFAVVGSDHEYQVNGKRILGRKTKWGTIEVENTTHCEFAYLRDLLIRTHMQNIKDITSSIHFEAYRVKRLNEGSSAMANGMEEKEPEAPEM
# UniProt Q9UGP8, sequence (Q9UGP8 whole entry, looked up): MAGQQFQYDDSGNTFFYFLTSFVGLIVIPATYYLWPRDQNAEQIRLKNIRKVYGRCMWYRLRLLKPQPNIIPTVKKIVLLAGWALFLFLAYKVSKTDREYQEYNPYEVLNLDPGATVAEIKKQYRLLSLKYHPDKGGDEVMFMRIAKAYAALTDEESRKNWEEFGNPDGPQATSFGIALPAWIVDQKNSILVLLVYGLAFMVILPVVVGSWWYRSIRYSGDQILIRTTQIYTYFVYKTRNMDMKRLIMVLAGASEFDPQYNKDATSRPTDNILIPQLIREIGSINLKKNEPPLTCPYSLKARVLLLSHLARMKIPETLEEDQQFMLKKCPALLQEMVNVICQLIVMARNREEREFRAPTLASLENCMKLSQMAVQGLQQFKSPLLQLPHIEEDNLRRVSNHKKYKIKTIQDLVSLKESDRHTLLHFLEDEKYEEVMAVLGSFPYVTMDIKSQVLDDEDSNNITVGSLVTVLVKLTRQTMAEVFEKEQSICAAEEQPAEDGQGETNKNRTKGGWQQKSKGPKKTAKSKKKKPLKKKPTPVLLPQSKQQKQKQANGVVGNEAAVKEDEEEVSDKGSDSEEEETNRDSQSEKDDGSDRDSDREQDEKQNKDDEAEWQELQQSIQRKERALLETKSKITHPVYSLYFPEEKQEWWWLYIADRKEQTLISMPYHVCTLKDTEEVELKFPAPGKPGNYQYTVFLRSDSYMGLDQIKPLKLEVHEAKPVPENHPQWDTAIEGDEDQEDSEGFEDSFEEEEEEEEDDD
# UniProt P09234, sequence (P09234 whole entry, looked up): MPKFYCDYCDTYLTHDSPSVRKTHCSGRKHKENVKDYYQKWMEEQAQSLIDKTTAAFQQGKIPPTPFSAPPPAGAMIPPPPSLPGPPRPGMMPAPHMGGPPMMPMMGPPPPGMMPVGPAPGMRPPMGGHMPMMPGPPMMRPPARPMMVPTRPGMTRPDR
row,Target,probe-labelled cysteine peptide fold change
1,SLC35B1_P78383_119_SCKPIPVMLLGVTLLK (UniProt P78383),-0.942
2,SIRT6_Q8N6T7_141_LAELHGNMFVEECAK (UniProt Q8N6T7),0.087
3,RPS17_P08708_35_RVCEEIAIIPSKK (UniProt P08708),-0.177
4,SEPHS2_Q99611_377_FGLLQGTSAETSGGLLICLPR (UniProt Q99611),0.196
5,SAFB2_Q14151_224_ILDILGETCK<|>SAFB_Q15424_225_ILDILGETCK (UniProt Q15424+Q14151),-0.021
6,SNTB1_Q13884_515_DGEIQLDLHSCPKPIVFIIHSFLSAK (UniProt Q13884),-0.207
7,SNX18_Q96RF0-2_570_CNTISFATLAEIHHFHQIR (UniProt Q96RF0),0.155
8,SMS_P52788_256_TCGDVLDNLKGDCYQVLIEDCIPVLKR (UniProt P52788),-0.302
9,SEC16A_O15027_1293_YWCDAEYDAYR (UniProt O15027),-0.117
10,SH3GLB1_Q9Y371_304_ECSGSR (UniProt Q9Y371),-0.137
11,SLC4A1AP_Q9BWU0_399_EGEELEYEFDEQGHSTWLCR (UniProt Q9BWU0),-0.0527
12,SPATA5_Q8NB90_459_HPSIIFIDELDALCPK (UniProt Q8NB90),-0.0102
13,SORBS3_O60504_482_GEHICLIR (UniProt O60504),0.12
14,SLFN11_Q7Z7L1_322_VNPFCCAVFSEAPNSWIVEDK (UniProt Q7Z7L1),0.661
15,RRP8_O43159_451_AQLSGLQLQPCLYK (UniProt O43159),0.0693
16,SMU1_Q2TAY7_416_NPEHFVVCNR (UniProt Q2TAY7),-0.00322
17,SNRPB_P14678_43+45_HMNLILCDCDEFRK (UniProt P14678),-0.0283
18,SNX27_Q96L92_432+434_TCEGYNEIIFPHCACDSR (UniProt Q96L92),0.835
19,SDF2_Q99470_137_NLHSHHFTSPLSGNQEVSAFGEEGEGDYLDDWTVLCNGPYWVR (UniProt Q99470),0.298

row,Target,probe-labelled cysteine peptide fold change
1,SEC63_Q9UGP8_490_EQSICAAEEQPAEDGQGETNK (UniProt Q9UGP8),0.0683
2,SNTB1_Q13884_515_DGEIQLDLHSCPK (UniProt Q13884),0.144
3,RPS2_P15880_222_KLLMMAGIDDCYTSAR (UniProt P15880),-0.59
4,RSL1D1_O76021_96_SDSEDICLFTK (UniProt O76021),-0.0174
5,SEC61A1_P61619_13_FLEVIKPFCVILPEIQKPERK (UniProt P61619),-0.291
6,SLC7A6OS_Q96CW6_62_AAENNVFHLVATVCSQEEPVQPLLR (UniProt Q96CW6),-0.0977
7,SNX14_Q9Y5W7_593_IPVFCIDVER (UniProt Q9Y5W7),0.3
8,SBF1_O95248_987_SCTFQLLK (UniProt O95248),-0.0361
9,SCAF11_Q99590_752_QMNENSVTHCSENNMPSSDLADEK (UniProt Q99590),0.00365
10,SMYD3_Q9H7B4_263_DQYCFECDCFR (UniProt Q9H7B4),-0.0567
11,SIL1_Q9H173_408_VLQTLGVLLTTCR (UniProt Q9H173),0.0793
12,RRM1_P23921_218_WFTHASPTLFNAGTNRPQLSSCFLLSMKDDSIEGIYDTLK (UniProt P23921),0.111
13,SMAD9_O15198_93_GLPHVIYCR<|>SMAD3_Q15796_89_GLPHVIYCR<|>SMAD2_Q99717_129_GLPHVIYCR (UniProt Q99717+Q15796+O15198),-0.076
14,SFMBT2_Q5VUG0_796_CPPTKPEGTEDTKQEEEERLVLESNPLEWTVTDVVR (UniProt Q5VUG0),-0.043
15,SEC24C_P53992_493_RVDAYDRPELSLGSYEFLATVDYCK (UniProt P53992),-0.123
16,RUVBL1_Q9Y265_94_VPFCPMVGSEVYSTEIK (UniProt Q9Y265),0.0537
17,SEPT9_Q9UHD8_531_WGTIEVENTTHCEFAYLR (UniProt Q9UHD8),0.0123
18,SNRPC_P09234_6_FYCDYCDTYLTHDSPSVR (UniProt P09234),-0.122
19,SMAD4_Q13485_127_CDSVCVNPYHYER (UniProt Q13485),0.000739

# Same assay, conditions: 50 µM; THP-1; incubation time: 4 h
row,Target,probe-labelled cysteine peptide fold change
1,SLC35B1_P78383_119_SCKPIPVMLLGVTLLK (UniProt P78383),0.0401
2,SIRT6_Q8N6T7_141_LAELHGNMFVEECAK (UniProt Q8N6T7),0.00561
3,RPS17_P08708_35_RVCEEIAIIPSKK (UniProt P08708),0.0725
4,SEPHS2_Q99611_377_FGLLQGTSAETSGGLLICLPR (UniProt Q99611),-0.657
5,SAFB2_Q14151_224_ILDILGETCK<|>SAFB_Q15424_225_ILDILGETCK (UniProt Q15424+Q14151),-0.165
6,SNTB1_Q13884_515_DGEIQLDLHSCPKPIVFIIHSFLSAK (UniProt Q13884),0.302
7,SNX18_Q96RF0-2_570_CNTISFATLAEIHHFHQIR (UniProt Q96RF0),0.111
8,SMS_P52788_256_TCGDVLDNLKGDCYQVLIEDCIPVLKR (UniProt P52788),-0.139
9,SEC16A_O15027_1293_YWCDAEYDAYR (UniProt O15027),-0.311
10,SH3GLB1_Q9Y371_304_ECSGSR (UniProt Q9Y371),0.575
11,SLC4A1AP_Q9BWU0_399_EGEELEYEFDEQGHSTWLCR (UniProt Q9BWU0),0.0332
12,SPATA5_Q8NB90_459_HPSIIFIDELDALCPK (UniProt Q8NB90),-0.321
13,SORBS3_O60504_482_GEHICLIR (UniProt O60504),0.166
14,SLFN11_Q7Z7L1_322_VNPFCCAVFSEAPNSWIVEDK (UniProt Q7Z7L1),0.447
15,RRP8_O43159_451_AQLSGLQLQPCLYK (UniProt O43159),-0.167
16,SMU1_Q2TAY7_416_NPEHFVVCNR (UniProt Q2TAY7),0.0655
17,SNRPB_P14678_43+45_HMNLILCDCDEFRK (UniProt P14678),-0.00106
18,SNX27_Q96L92_432+434_TCEGYNEIIFPHCACDSR (UniProt Q96L92),0.695
19,SDF2_Q99470_137_NLHSHHFTSPLSGNQEVSAFGEEGEGDYLDDWTVLCNGPYWVR (UniProt Q99470),0.622

row,Target,probe-labelled cysteine peptide fold change
1,SEC63_Q9UGP8_490_EQSICAAEEQPAEDGQGETNK (UniProt Q9UGP8),-0.228
2,SNTB1_Q13884_515_DGEIQLDLHSCPK (UniProt Q13884),0.6
3,RPS2_P15880_222_KLLMMAGIDDCYTSAR (UniProt P15880),-0.607
4,RSL1D1_O76021_96_SDSEDICLFTK (UniProt O76021),-0.141
5,SEC61A1_P61619_13_FLEVIKPFCVILPEIQKPERK (UniProt P61619),-0.191
6,SLC7A6OS_Q96CW6_62_AAENNVFHLVATVCSQEEPVQPLLR (UniProt Q96CW6),-0.671
7,SNX14_Q9Y5W7_593_IPVFCIDVER (UniProt Q9Y5W7),0.776
8,SBF1_O95248_987_SCTFQLLK (UniProt O95248),0.064
9,SCAF11_Q99590_752_QMNENSVTHCSENNMPSSDLADEK (UniProt Q99590),-0.727
10,SMYD3_Q9H7B4_263_DQYCFECDCFR (UniProt Q9H7B4),0.116
11,SIL1_Q9H173_408_VLQTLGVLLTTCR (UniProt Q9H173),0.848
12,RRM1_P23921_218_WFTHASPTLFNAGTNRPQLSSCFLLSMKDDSIEGIYDTLK (UniProt P23921),0.0345
13,SMAD9_O15198_93_GLPHVIYCR<|>SMAD3_Q15796_89_GLPHVIYCR<|>SMAD2_Q99717_129_GLPHVIYCR (UniProt Q99717+Q15796+O15198),-0.0521
14,SFMBT2_Q5VUG0_796_CPPTKPEGTEDTKQEEEERLVLESNPLEWTVTDVVR (UniProt Q5VUG0),-0.0391
15,SEC24C_P53992_493_RVDAYDRPELSLGSYEFLATVDYCK (UniProt P53992),0.0859
16,RUVBL1_Q9Y265_94_VPFCPMVGSEVYSTEIK (UniProt Q9Y265),-0.0791
17,SEPT9_Q9UHD8_531_WGTIEVENTTHCEFAYLR (UniProt Q9UHD8),-0.0856
18,SNRPC_P09234_6_FYCDYCDTYLTHDSPSVR (UniProt P09234),-0.874
19,SMAD4_Q13485_127_CDSVCVNPYHYER (UniProt Q13485),0.0905
